{"source": "PubChem BioAssay (NCATS)", "key": {"[1]": {"experiment": "Primary qHTS for inhibitors of La Crosse Virus (LACV) - induced cell death in SH-SY5Y cells (AID 1508616);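 also: top concentration of the series differs between compounds; higher means more rescue of cells from virus-induced death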", "conditions": "SH-SY5Y LACV cytopathicity rescue, ATP luminescence, 6 d; series mostly up to 4.29 µM", "how_it_was_run": "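Screening measures cell viability in LACV-infected SH-SY5Y cultures. Compound was added before virus (0.01 MOI), and ATP was detected by luminescence 6 days later.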"}, "[2]": {"biological_target": "Calcium and integrin-binding protein 1 (Homo sapiens) (UniProt Q99828)", "sequence (Q99828 whole entry, looked up)": "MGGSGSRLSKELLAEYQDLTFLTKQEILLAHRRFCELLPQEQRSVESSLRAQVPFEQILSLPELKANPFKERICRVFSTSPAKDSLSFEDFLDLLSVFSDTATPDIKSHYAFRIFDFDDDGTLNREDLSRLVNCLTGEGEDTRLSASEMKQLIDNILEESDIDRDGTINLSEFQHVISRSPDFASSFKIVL", "experiment": "Primary qHTS for Identification of Calcium Integrin Binding Protein 1 (CIB1) Competitor (AID 1508620);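 also: GST tagged CIB1 binding a fluorescein labelled alphaIIb integrin peptide tracer; top concentration of the series differs between compounds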", "conditions": "CIB1-GST / FITC-alphaIIb peptide fluorescence polarization; series mostly up to 114 µM", "how_it_was_run": "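Fluorescence polarization competition: CIB1-GST (1 uM final) preincubated with compound 15 min at room temperature, then FITC-labeled alphaIIb peptide (100 nM final) added for another 15 min. Polarization read at Ex 480/Em 540.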"}, "[3]": {"experiment": "Primary qHTS for small molecule stabilizers of the endoplasmic reticulum resident proteome: Secreted ER Calcium Modulated Protein (SERCaMP) assay (AID 1508630)", "conditions": "SH-SY5Y GLuc-SERCaMP (Gaussia luciferase released on ER calcium loss) secretion, thapsigargin, luminescence; series mostly up to 38.4 µM", "how_it_was_run": "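The SH-SY5Y reporter protocol was run at 3 concentrations up to 38.3 uM (primary) or 11 concentrations (follow-up): 16 h compound, 100 nM thapsigargin for 4 h, then extracellular luciferase luminescence.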"}, "[4]": {"experiment": "Counterscreen qHTS for small molecule stabilizers of the endoplasmic reticulum resident proteome: GLuc-NoTag assay (AID 1508627)", "conditions": "Gaussia luciferase NoTag secretion counterscreen, luminescence, thapsigargin 100 nM for final 4 h; series mostly up to 76.4 µM", "how_it_was_run": "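Secreted GLuc lacking the SERCaMP modification is measured in SH-SY5Y cells exposed to compound for 19 h and then to thapsigargin (100 nM, 4 h) to deplete ER calcium; hits retested at 11 concentrations, up to 76.6 uM.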"}, "[5]": {"experiment": "Confirmatory qHTS for small molecule stabilizers of the endoplasmic reticulum resident proteome: Secreted ER Calcium Modulated Protein (SERCaMP) assay (AID 1508628); also: nearly all actives have a fitted effect of over 40% in size", "conditions": "SERCaMP secreted luciferase ER calcium/proteostasis reporter; series mostly up to 76.3 µM", "how_it_was_run": "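GLuc-SERCaMP-expressing SH-SY5Y cells, pretreated 16 h with compound, are challenged with thapsigargin to empty ER calcium stores; after 4 h, coelenterazine is added directly to the medium and luminescence is imaged.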"}, "[6]": {"experiment": "Cell Viability qHTS for small molecule stabilizers of the endoplasmic reticulum resident proteome (AID 1508629);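 also: human SH-SY5Y neuroblastoma cells carrying the GLuc-SERCaMP reporter; compound exposure about 46 h in total before the viability read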", "conditions": "cell viability counter-screen, 100 nM thapsigargin for final 4 h"}}, "note": "Inconclusive results are not listed. Where a call stands in place of a potency, no number is given. Unmarked numbers belong to inactive results. Calls of active or inactive are those of the source. Calls follow the shape of the dose curve; as a rule, active = well fitted curve in the direction sought with a large enough effect; inconclusive = small, poorly fitted or top-dose-only effect, or another doubt; inactive = no such curve, though single readings can be large; an effect the other way counts as inactive or inconclusive.", "data": [{"smiles": "Cc1ccc(C(=O)C(C)CN2CCCCC2)cc1", "note": "(stereo not given)", "values": [{"measurement": "Potency", "setting": "[1]", "value": "inactive"}, {"measurement": "Potency", "setting": "[2]", "value": "inactive"}, {"measurement": "Potency", "setting": "[3]", "value": "inactive"}]}, {"smiles": "CCCN1CCCC[C@H]1C(=O)Nc1c(C)cccc1C", "values": [{"measurement": "Potency", "setting": "[1]", "value": "inactive"}, {"measurement": "Potency", "setting": "[2]", "value": "inactive"}, {"measurement": "Potency", "setting": "[3]", "value": "inactive"}]}, {"smiles": "CN=C(NC#N)NCCSCc1csc(N=C(N)N)n1", "values": [{"measurement": "Potency", "setting": "[1]", "value": "inactive"}, {"measurement": "Potency", "setting": "[2]", "value": "inactive"}, {"measurement": "Potency", "setting": "[3]", "value": "inactive"}]}, {"smiles": "CC[N+](CC)(CCNC(=O)C(=O)NCC[N+](CC)(CC)Cc1ccccc1Cl)Cc1ccccc1Cl", "values": [{"measurement": "Potency", "setting": "[1]", "value": "inactive"}, {"measurement": "Potency", "setting": "[2]", "value": "inactive"}, {"measurement": "Potency", "setting": "[3]", "value": "inactive"}]}, {"smiles": "CCCCC1=NC2(CCCC2)C(=O)N1Cc1ccc(-c2ccccc2-c2nn[nH]n2)cc1", "values": [{"measurement": "Potency", "setting": "[1]", "value": "inactive"}, {"measurement": "Potency", "setting": "[2]", "value": "inactive"}, {"measurement": "Potency", "setting": "[3]", "value": "inactive"}]}, {"smiles": "C[C@@H]1C[C@H]2[C@@H]3CCC4=CC(=O)C=C[C@]4(C)[C@@]3(F)[C@@H](O)C[C@]2(C)[C@H]1C(=O)CO", "values": [{"measurement": "Potency", "setting": "[1]", "value": "inactive"}, {"measurement": "Potency", "setting": "[2]", "value": "inactive"}, {"measurement": "Potency", "setting": "[3]", "value": "inactive"}]}, {"smiles": "O=C1c2ccccc2C(=O)C1c1ccccc1", "values": [{"measurement": "Potency", "setting": "[1]", "value": "inactive"}, {"measurement": "Potency", "setting": "[2]", "value": "inactive"}, {"measurement": "Potency", "setting": "[3]", "value": "inactive"}]}, {"smiles": "CC(C)(C)CC(C)(C)c1ccc(O)c(Cc2ccc(Cl)cc2Cl)c1", "values": [{"measurement": "Potency", "setting": "[1]", "value": "inactive"}, {"measurement": "Potency", "setting": "[2]", "value": "inactive"}, {"measurement": "Potency", "setting": "[3]", "value": "inactive"}]}, {"smiles": "CCCCCCC[N+](CC)(CC)CCCCc1ccc(Cl)cc1", "values": [{"measurement": "Potency", "setting": "[1]", "value": "inactive"}, {"measurement": "Potency", "setting": "[2]", "value": "inactive"}, {"measurement": "Potency", "setting": "[3]", "value": "inactive"}]}, {"smiles": "CC1(C)O[C@@H]2C[C@H]3[C@@H]4C[C@H](F)C5=CC(=O)CC[C@]5(C)[C@H]4[C@@H](O)C[C@]3(C)[C@]2(C(=O)CO)O1", "values": [{"measurement": "Potency", "setting": "[1]", "value": "inactive"}, {"measurement": "Potency", "setting": "[2]", "value": "inactive"}, {"measurement": "Potency", "setting": "[3]", "value": "inactive"}]}, {"smiles": "CCCCN1CCCC1C(=O)Nc1c(C)cc(C)cc1C", "note": "(stereo not given)", "values": [{"measurement": "Potency", "setting": "[1]", "value": "inactive"}, {"measurement": "Potency", "setting": "[2]", "value": "inactive"}, {"measurement": "Potency", "setting": "[3]", "value": "inactive"}]}, {"smiles": "CC(=O)OCC(=O)[C@@]12N=C(C)O[C@@H]1C[C@H]1[C@@H]3CCC4=CC(=O)C=C[C@]4(C)[C@H]3[C@@H](O)C[C@@]12C", "values": [{"measurement": "Potency", "setting": "[1]", "value": "inactive"}, {"measurement": "Potency", "setting": "[2]", "value": "inactive"}, {"measurement": "Potency", "setting": "[3]", "value": "inactive"}]}, {"smiles": "CC1(C)O[C@@H]2[C@@H](CO[C@@]3(COS(N)(=O)=O)OC(C)(C)O[C@@H]23)O1", "values": [{"measurement": "Potency", "setting": "[1]", "value": "inactive"}, {"measurement": "Potency", "setting": "[2]", "value": "inactive"}, {"measurement": "Potency", "setting": "[3]", "value": "inactive"}]}, {"smiles": "COc1cc2c(cc1OC)C(=O)C(CC1CCN(Cc3ccccc3)CC1)C2", "note": "(stereo not given)", "values": [{"measurement": "Potency", "setting": "[1]", "value": "inactive"}, {"measurement": "Potency", "setting": "[2]", "value": "inactive"}, {"measurement": "Potency", "setting": "[3]", "value": "inactive"}]}, {"smiles": "CN1CCC[C@@H]1c1cccnc1", "values": [{"measurement": "Potency", "setting": "[1]", "value": "inactive"}, {"measurement": "Potency", "setting": "[2]", "value": "inactive"}, {"measurement": "Potency", "setting": "[3]", "value": "inactive"}]}, {"smiles": "c1ccc(OCc2ccc(CCCN3CCOCC3)cc2)cc1", "values": [{"measurement": "Potency", "setting": "[1]", "value": "inactive"}, {"measurement": "Potency", "setting": "[2]", "value": "inactive"}, {"measurement": "Potency", "setting": "[3]", "value": "inactive"}]}, {"smiles": "CCC(C(=O)OCCN(CC)CC)c1ccccc1", "note": "(stereo not given)", "values": [{"measurement": "Potency", "setting": "[1]", "value": "inactive"}, {"measurement": "Potency", "setting": "[2]", "value": "inactive"}, {"measurement": "Potency", "setting": "[3]", "value": "inactive"}]}, {"smiles": "CCCCCCCCCCCCCCCCOP(=O)([O-])OCC[N+](C)(C)C", "values": [{"measurement": "Potency", "setting": "[1]", "value": "inactive"}, {"measurement": "Potency", "setting": "[2]", "value": "inactive"}, {"measurement": "Potency", "setting": "[3]", "value": "inactive"}]}, {"smiles": "C[C@H]1C[C@H]2[C@@H]3CCC4=CC(=O)C=C[C@]4(C)[C@@]3(Cl)[C@@H](O)C[C@]2(C)[C@@]1(O)C(=O)CO", "values": [{"measurement": "Potency", "setting": "[1]", "value": "inactive"}, {"measurement": "Potency", "setting": "[2]", "value": "inactive"}, {"measurement": "Potency", "setting": "[3]", "value": "inactive"}]}, {"smiles": "CC(=O)OCC(=O)[C@@]1(O)CC[C@H]2[C@@H]3CCC4=CC(=O)C=C[C@]4(C)[C@H]3[C@@H](O)C[C@@]21C", "values": [{"measurement": "Potency", "setting": "[1]", "value": "inactive"}, {"measurement": "Potency", "setting": "[2]", "value": "inactive"}, {"measurement": "Potency", "setting": "[3]", "value": "inactive"}]}, {"smiles": "CCCCc1nc(Cl)c(CO)n1Cc1ccc(-c2ccccc2-c2nn[nH]n2)cc1", "values": [{"measurement": "Potency", "setting": "[1]", "value": "inactive"}, {"measurement": "Potency", "setting": "[2]", "value": "inactive"}, {"measurement": "Potency", "setting": "[3]", "value": "inactive"}]}, {"smiles": "CN=C(NC#N)Nc1ccc(C2=NNC(=O)CC2C)cc1", "note": "(stereo not given)", "values": [{"measurement": "Potency", "setting": "[1]", "value": "inactive"}, {"measurement": "Potency", "setting": "[2]", "value": "inactive"}, {"measurement": "Potency", "setting": "[3]", "value": "inactive"}]}, {"smiles": "O=C(OCCOCCO)c1ccccc1Nc1cccc(C(F)(F)F)c1", "values": [{"measurement": "Potency", "setting": "[1]", "value": "inactive"}, {"measurement": "Potency", "setting": "[2]", "value": "inactive"}, {"measurement": "Potency", "setting": "[3]", "value": "inactive"}]}, {"smiles": "Cc1ncc(CSSCc2cnc(C)c(O)c2CO)c(CO)c1O", "values": [{"measurement": "Potency", "setting": "[1]", "value": "inactive"}, {"measurement": "Potency", "setting": "[2]", "value": "inactive"}, {"measurement": "Potency", "setting": "[3]", "value": "inactive"}]}, {"smiles": "O=C(Nc1ccc(Oc2ccc(Cl)cc2)c(Cl)c1)c1cc(I)cc(I)c1O", "values": [{"measurement": "outcome", "setting": "[4]", "value": "inactive"}]}, {"smiles": "CCCCCCCCCCCCCCCCCC(=O)OCC(O)CO", "note": "(stereo not given)", "values": [{"measurement": "outcome", "setting": "[4]", "value": "inactive"}, {"measurement": "Potency", "setting": "[5]", "value": "inactive"}, {"measurement": "max response", "setting": "[6]", "value": 15.4, "unit": "%"}]}, {"smiles": "CC(=O)Oc1ccc(C(=C2CCCCC2)c2ccc(OC(C)=O)cc2)cc1", "values": [{"measurement": "Potency", "setting": "[5]", "value": "inactive"}]}, {"smiles": "COc1cc(NS(C)(=O)=O)ccc1Nc1c2ccccc2nc2ccccc12", "values": [{"measurement": "Potency", "setting": "[1]", "value": "inactive"}, {"measurement": "Potency", "setting": "[3]", "value": "inactive"}]}, {"smiles": "CN1CCN(CCCN2c3ccccc3Sc3ccc(S(=O)(=O)N(C)C)cc32)CC1", "values": [{"measurement": "Potency", "setting": "[2]", "value": "inactive"}, {"measurement": "max response", "setting": "[6]", "value": -9.17, "unit": "%"}]}, {"smiles": "CCCCC(=O)O[C@]1(C(=O)CO)CC[C@H]2[C@@H]3CCC4=CC(=O)CC[C@]4(C)[C@H]3[C@@H](O)C[C@@]21C", "values": [{"measurement": "Potency", "setting": "[1]", "value": "inactive"}, {"measurement": "Potency", "setting": "[3]", "value": "inactive"}]}, {"smiles": "C[C@]12CCC(=O)C=C1CC[C@H]1[C@@H]3CC[C@](O)(C(=O)CO)[C@@]3(C)C[C@H](O)[C@@]12F", "values": [{"measurement": "Potency", "setting": "[1]", "value": "inactive"}, {"measurement": "Potency", "setting": "[3]", "value": "inactive"}]}]}
